Data as given in PubChem BioAssay (Tox21).
Inconclusive results are not listed. Active and inactive are the calls of the source. Unless noted, calls follow the shape of the dose curve; as a rule, active = well fitted curve in the direction sought with a large enough effect in the repeat runs; inconclusive = weak or mixed curves; inactive = no such curve, though single readings can be large; an effect the other way counts as inactive or inconclusive.

How the values were obtained:
[1] = qHTS assay to identify small molecule antagonists of the retinoid acid receptor (RAR) signaling pathway - cell viability counter screen (AID 1159551); also: nearly all actives have a fitted effect of over 35% in size; also: potency is read from the fitted curve at half-maximal effect
Summary of the method: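 Viability of C3RL4 cells is quantified from ATP by luminescence after 6 h treatment at 37 C with compounds and 1 uM retinol.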

[2] = qHTS assay to identify small molecule antagonists of the retinoic acid receptor (RAR) signaling pathway (AID 1159552; also: nearly all actives have a fitted effect of over 50% in size; also: potency is read from the fitted curve at half-maximal effect)
Summary of the method: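 Luminescent RARE reporter read-out in C3RL4 cells: 6 hr co-treatment at 37 C of test compounds with retinol at 1 uM final. Cells plated overnight beforehand; luciferase reagent incubated 30 min at room temperature before reading.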

[3] = qHTS assay to identify small molecule agonists of the retinoic acid receptor (RAR) signaling pathway (AID 1159553); also: potency is read from the fitted curve at half-maximal effect
Summary of the method: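 Compounds dissolved in DMSO were pinned onto C3RL4 cells seeded the previous day, and plates were held 6 hr at 37 C. RARE-driven luciferase output was then read by luminescence.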

[4] = qHTS assay to identify small molecule antagonists of the estrogen related receptor (ERR) signaling pathway from Tox21 library - cell viability counter screen (AID 1224834); also: nearly all actives have a fitted effect of over 30% in size; also: potency is read from the fitted curve at half-maximal effect
Summary of the method: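 In this quantitative HTS format, ERR cells receive compounds in DMSO and are incubated for 17.5 h at 37 C. Live-cell protease activity is then detected with CellTiter-Fluor.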

[5] = target: Luciferin 4-monooxygenase (Photinus pyralis) (UniProt P08659); assay: qHTS assay to identify small molecule inhibitors of firefly luciferase (AID 1224835); also: nearly all actives have a fitted effect of over 25% in size; also: potency is read from the fitted curve at half-maximal effect
Luciferin 4-monooxygenase (Photinus pyralis), sequence (P08659 whole entry, looked up): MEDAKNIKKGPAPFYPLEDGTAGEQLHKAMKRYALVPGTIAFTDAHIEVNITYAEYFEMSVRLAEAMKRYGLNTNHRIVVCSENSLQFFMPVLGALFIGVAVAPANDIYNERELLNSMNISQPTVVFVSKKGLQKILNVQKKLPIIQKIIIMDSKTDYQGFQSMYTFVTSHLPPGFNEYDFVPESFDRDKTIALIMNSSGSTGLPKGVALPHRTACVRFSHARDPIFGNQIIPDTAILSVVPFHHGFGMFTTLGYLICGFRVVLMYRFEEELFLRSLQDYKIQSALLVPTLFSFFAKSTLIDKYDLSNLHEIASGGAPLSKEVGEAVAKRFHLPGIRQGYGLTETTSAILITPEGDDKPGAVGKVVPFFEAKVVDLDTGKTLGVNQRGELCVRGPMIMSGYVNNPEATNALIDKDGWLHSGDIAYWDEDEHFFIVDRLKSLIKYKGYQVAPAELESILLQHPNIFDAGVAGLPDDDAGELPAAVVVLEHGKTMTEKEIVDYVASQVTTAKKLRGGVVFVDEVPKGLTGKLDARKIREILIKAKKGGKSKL
Summary of the method: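 Quantitative HTS format; KM concentrations of both substrates. Purified P. pyralis FLuc activity quantified from luminescence images.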

[6] = qHTS assay to identify small molecule antagonists of the constitutive androstane receptor (CAR) signaling pathway - cell viability counter screen (AID 1224837); also: series mostly up to about 92 µM; nearly all actives have a fitted effect of over 45% in size
Summary of the method: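 In quantitative HTS format, compounds at 15 concentrations were applied to HepG2 cells double-transfected with hCAR and CYP2B6-2.2kb under 50 nM CITCO stimulation; live-cell protease activity was read after 23 hr via CellTiter-Fluor.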

[7] = target: Nuclear receptor subfamily 1 group I member 3 (Homo sapiens) (UniProt Q14994); assay: qHTS assay to identify small molecule antagonists of the constitutive androstane receptor (CAR) signaling pathway (AID 1224838); also: nearly all actives have a fitted effect of over 40% in size; also: potency is read from the fitted curve at half-maximal effect
Nuclear receptor subfamily 1 group I member 3 (Homo sapiens), sequence (Q14994 whole entry, looked up): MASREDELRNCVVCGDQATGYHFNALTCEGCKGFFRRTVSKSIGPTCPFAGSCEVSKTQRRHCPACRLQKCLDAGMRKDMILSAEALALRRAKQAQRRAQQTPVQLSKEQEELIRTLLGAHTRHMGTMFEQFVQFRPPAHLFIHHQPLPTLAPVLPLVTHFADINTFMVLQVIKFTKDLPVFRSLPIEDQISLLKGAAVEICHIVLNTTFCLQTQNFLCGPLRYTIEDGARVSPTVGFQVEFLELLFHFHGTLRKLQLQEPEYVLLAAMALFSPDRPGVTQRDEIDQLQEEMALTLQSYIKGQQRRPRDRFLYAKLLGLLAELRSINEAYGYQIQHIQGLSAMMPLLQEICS
Summary of the method: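 CITCO-stimulated (50 nM final) HepG2 cells stably transfected with hCAR and CYP2B6-2.2kb luciferase were exposed to compounds at 15 concentrations for 24 h at 37 C/5% CO2. A luciferase reagent was added and luminescence recorded after 30 min.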

[8] = target: Nuclear receptor subfamily 1 group I member 3 (Homo sapiens) (UniProt Q14994); assay: qHTS assay to identify small molecule agonists of the constitutive androstane receptor (CAR) signaling pathway (AID 1224839); also: nearly all actives have a fitted effect of over 15% in size; also: potency is read from the fitted curve at half-maximal effect
Summary of the method: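 Luminescent ONE-Glo read-out after 24 hr, 37 C exposure of double-stable HepG2-CYP2B6-hCAR reporter cells to a 15-point compound series, in the presence of 0.75 uM PK11195 (final).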

[9] = qHTS assay to identify small molecule antagonists of the estrogen related receptor signaling pathway with the pleiotropic PPARgamma coactivator (PGC) from Tox21 10K library - cell viability counter screen (AID 1224840; active = well fitted cell-killing curve with a large enough effect in the repeat runs, not every such curve was filed as active; also: nearly all actives have a fitted effect of over 40% in size; also: potency is read from the fitted curve at half-maximal effect)
Summary of the method: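 Viability counter screen, PGC/ERR cells: 17.5 h compound exposure at 37 C, CellTiter-Fluor fluorescence endpoint.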

[10] = qHTS assay to identify small molecule antagonists of the estrogen related receptor signaling pathway with the pleiotropic PPARgamma coactivator (PGC) from Tox21 10K library (AID 1224841; call rule not given here; also: actives are mostly falling curves and most rising ones were filed inactive; nearly all actives have a fitted effect of over 50% in size; also: potency is read from the fitted curve at half-maximal effect)
Summary of the method: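 In the PGC/ERR line, DMSO solutions of test chemicals are pin-delivered to 2,000 cells/well six hours after dispensing. Following eighteen hours' incubation, One-Glo reagent is added and luminescence recorded.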

[11] = target: Thyrotropin receptor (Homo sapiens) (UniProt P16473); assay: qHTS assay to identify small molecule agonists of the thyroid stimulating hormone receptor (TSHR) signaling pathway (AID 1224843; calls by dose curve; also: nearly all actives have a fitted effect of over 45% in size; also: potency is read from the fitted curve at half-maximal effect)
Thyrotropin receptor (Homo sapiens), sequence (P16473 whole entry, looked up): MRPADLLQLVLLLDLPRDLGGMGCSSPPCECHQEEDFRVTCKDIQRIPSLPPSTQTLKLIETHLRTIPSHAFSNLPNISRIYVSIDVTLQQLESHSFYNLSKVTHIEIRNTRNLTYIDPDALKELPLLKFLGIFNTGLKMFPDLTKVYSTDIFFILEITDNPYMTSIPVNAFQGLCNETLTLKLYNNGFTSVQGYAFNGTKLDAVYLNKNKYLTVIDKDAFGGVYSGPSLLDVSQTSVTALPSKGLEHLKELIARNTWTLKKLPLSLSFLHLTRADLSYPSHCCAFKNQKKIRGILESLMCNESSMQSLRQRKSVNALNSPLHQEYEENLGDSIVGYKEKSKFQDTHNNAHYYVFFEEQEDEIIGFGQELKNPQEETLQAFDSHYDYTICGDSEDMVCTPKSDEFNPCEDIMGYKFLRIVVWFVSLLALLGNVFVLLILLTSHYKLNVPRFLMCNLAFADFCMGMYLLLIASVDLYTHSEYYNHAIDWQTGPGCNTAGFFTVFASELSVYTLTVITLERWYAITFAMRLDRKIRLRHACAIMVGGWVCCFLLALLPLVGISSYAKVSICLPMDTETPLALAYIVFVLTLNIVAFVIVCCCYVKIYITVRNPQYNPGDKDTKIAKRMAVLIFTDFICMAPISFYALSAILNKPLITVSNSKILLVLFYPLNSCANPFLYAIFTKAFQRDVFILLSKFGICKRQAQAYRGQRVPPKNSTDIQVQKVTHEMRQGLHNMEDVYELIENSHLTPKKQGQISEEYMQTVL
Summary of the method: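 Compounds are titrated over 15 concentrations, in triplicate, onto TSHR-HEK293 cells seeded at 800/well. Plates sit 30 min at room temperature before cAMP-d2 and anti-cAMP cryptate are added; signal is read after a further hour.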

[12] = qHTS assay to identify small molecule agonists of the hypoxia (HIF-1) signaling pathway - cell viability counter screen (AID 1224844; calls by dose curve; also: nearly all actives have a fitted effect of over 50% in size; also: potency is read from the fitted curve at half-maximal effect)
Summary of the method: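 Same wells as the HIF-1 reporter screen; ME-180 cells carrying HRE-bla, 17 hr treatment at 37C; CellTiter-Glo luminescence read after 30 min at room temperature.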

[13] = qHTS assay to identify small molecule agonists of the estrogen related receptor signaling pathway with the pleiotropic PPARgamma coactivator (PGC) from Tox21 10K library (AID 1224842); also: nearly all actives have a fitted effect of over 15% in size
Summary of the method: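 PGC/ERR reporter cells (NTP line) were seeded 2,000 per well, rested 6 h at 37 C/5% CO2, then pin-dosed with compounds in DMSO for 18 h at 37 C; luciferase read by One-Glo luminescence after 30 min at room temperature.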

[14] = qHTS assay to identify small molecule agonists of the constitutive androstane receptor (CAR) signaling pathway - cell viability counter screen (AID 1224836); also: series mostly up to about 92 µM; nearly all actives have a fitted effect of over 45% in size
Summary of the method: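 Cell viability multiplexed with the CAR agonist screen: CellTiter-Fluor fluorescence after 23 hr at 37 C. HepG2-CYP2B6-hCAR cells got compounds at 15 concentrations with PK11195 at 0.75 uM final.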

[15] = qHTS assay to identify small molecule antagonists of the estrogen related receptor (ERR) signaling pathway - cell viability counter screen (AID 1224818); also: potency is read from the fitted curve at half-maximal effect
Summary of the method: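 Cytotoxicity check run alongside the ERR antagonist screen: cells exposed to test compounds 17.5 h at 37 C, viability taken as CellTiter-Fluor fluorescence intensity.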

[16] = qHTS assay to identify small molecule antagonists of the estrogen related receptor signaling pathway with the pleiotropic PPARgamma coactivator (PGC) cell viability counter screen (AID 1224822; also: series mostly up to about 46 µM)
Summary of the method: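 Viable cell signal (CellTiter-Fluor, 30 min, 37 C/5% CO2) was measured in PGC/ERR cells after a 17.5 h compound incubation.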

[17] = qHTS assay to identify small molecule antagonists of the estrogen related receptor (ERR) signaling pathway (AID 1224819; also: potency is read from the fitted curve at half-maximal effect; nearly all actives have a fitted effect of over 50% in size)
Summary of the method: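 ERR reporter cells were plated at 2,000 cells/well and left 6 h at 37 C/5% CO2 before pin-tool transfer of compounds in DMSO. After 18 h at 37 C, One-Glo was added and luminescence was read 30 min later at room temperature.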

[18] = qHTS assay to identify small molecule agonists of the estrogen related receptor (ERR) signaling pathway (AID 1224820)
Summary of the method: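 An ERR cell line provided by NTP was seeded at 2,000 cells per well and allowed to settle for 6 h before compounds in DMSO were added. After 18 h at 37 C, luciferase activity was measured by One-Glo luminescence.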

[19] = qHTS assay to identify small molecule agonists of the estrogen related receptor signaling pathway with the pleiotropic PPARgamma coactivator (PGC) (AID 1224823)
Summary of the method: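 Compounds dissolved in DMSO are added by pin tool to PGC/ERR cells that have settled for 6 h, and incubation continues 18 h at 37 C. Reporter output is measured as One-Glo luminescence.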

Measured: Potency

Cc1ccc2ccc3cccc4ccc1c2c34
active: [5] 35.5 µM | [8] 30.6 µM
inactive: [1] | [2] | [3] | [4] | [6] | [7] | [9] | [10] | [11] | [12]

O=C(Nc1ccc(Cl)cc1)Nc1ccc(Cl)c(C(F)(F)F)c1
active: [1] 29.8 µM | [2] 23.7 µM | [4] 11.9 µM | [5] 34.7 µM | [7] 16.8 µM | [10] 5.31 µM | [12] 26.8 µM
inactive: [3] | [8] | [13] | [11]

COc1ccc(-n2nc(CCC(=O)N(C)O)cc2-c2ccc(Cl)cc2)cc1
active: [4] 26.6 µM | [12] 19 µM
inactive: [1] | [2] | [3] | [5] | [6] | [7] | [11]

C[C@@H]1CC[C@H]2C(C)(C)[C@H]3C[C@@]12CC[C@@]3(C)O
active: [10] 54.4 µM | [11] 54.4 µM
inactive: [1] | [2] | [3] | [4] | [5] | [14] | [6] | [7] | [9] | [12]

CC1=C(/C=C/C(C)=C/C=C/C(C)=C\C=O)C(C)(C)CCC1
active: [3] 1.63 µM | [4] 51.6 µM | [8] 23 µM | [11] 10.3 µM
inactive: [1] | [2] | [5] | [14] | [6] | [12]

C=C1C(C)(C)[C@@]2(Cl)C(Cl)[C@]1(Cl)C(Cl)(Cl)C2(Cl)Cl (stereo partly specified)
active: [2] 60 µM | [4] 67.3 µM | [8] 21.3 µM | [10] 53.5 µM | [11] 13.4 µM | [12] 48.1 µM
inactive: [1] | [3] | [5] | [14] | [7] | [13]

CCN(CC)CCSC(=O)C(c1ccccc1)c1ccccc1
active: [2] 26.6 µM
inactive: [1] | [3] | [4] | [5] | [14] | [6] | [7] | [8] | [9] | [11] | [12]

Cc1cn[nH]c1
inactive: [1] | [2] | [3] | [15] | [16] | [4] | [5] | [14] | [6] | [9] | [11] | [12]

O=C(Oc1ccccc1)c1cccc(C(=O)Oc2ccccc2)c1
active: [3] 0.456 µM | [8] 1.44 µM
inactive: [1] | [2] | [15] | [4] | [14] | [7] | [9] | [12]

C/C=C/C=N/NC(=O)c1ccncc1
inactive: [1] | [2] | [3] | [4] | [5] | [14] | [6] | [9] | [11]

COc1cc(C=C2CCC/C(=C\c3ccc(O)c(OC)c3)C2=O)ccc1O
inactive: [1] | [2] | [8] | [13] | [11]
active: [3] 13.3 µM | [4] 13.3 µM | [5] 30.9 µM | [10] 11.9 µM | [12] 15.1 µM

Cc1cc2c(C(C)C)c(O)c(O)c(C=O)c2c(O)c1-c1c(C)cc2c(C(C)C)c(O)c(O)c(C=O)c2c1O
active: [15] 10.2 µM | [17] 2.76 µM | [4] 13.3 µM | [9] 26.6 µM | [10] 11.9 µM
inactive: [1] | [2] | [3] | [18] | [19] | [5] | [8] | [11]

SCCCCCCCCS
inactive: [1] | [2] | [3] | [4] | [5] | [14] | [6] | [7] | [8] | [9] | [11] | [12]

CC(C)(C)C1=CC(=O)C=C(C(C)(C)C)C1=O
inactive: [1] | [2] | [3] | [4] | [5] | [14] | [7] | [9] | [11] | [12]

COc1cc(C(=O)NS(=O)(=O)c2ccccc2C)ccc1Cc1cn(C)c2ccc(NC(=O)OC3CCCC3)cc12
active: [5] 27.5 µM
inactive: [1] | [2] | [3] | [4] | [14] | [6] | [7] | [9] | [10] | [11]

C(=C/c1ccccc1)/c1ccccc1
inactive: [1] | [2] | [3] | [4] | [5] | [14] | [7] | [8] | [9] | [10] | [13] | [11] | [12]

Cc1ccc(N)cc1O
active: [3] 12.2 µM
inactive: [1] | [2] | [15] | [16] | [14] | [6] | [7] | [9] | [12]

CCCCCCCOC(=O)c1ccc(O)cc1
inactive: [1] | [2] | [14] | [6] | [7] | [8] | [9]
active: [3] 34.4 µM | [5] 71 µM | [12] 55 µM

O=c1cccc[nH]1
inactive: [1] | [2] | [4] | [5] | [14] | [6] | [7] | [8] | [9] | [10] | [13] | [11] | [12]
